Test [1] can be described thus: inhibitors of TNFa-induced NFkB p65 translocation, primary screen, imaging, HUVEC, MLSMR starter and 10KST1 sets (AID 438;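 active = inhibition above 20% together with a positive visual image hit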;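 note: compound added about 3h40 before a 20 min TNFalpha stimulation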;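 for inhibition: signal is the nuclear over cytoplasmic p65 intensity ratio per well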). Conditions: HUVEC TNFa-induced p65 nuclear translocation; cell count: measured here: nuclei count (cytotoxicity indicator), at 2.08 µM; inhibition: at 2 µM, stronger effect = higher value, 0% TNFa-plus-vehicle, 100% no-TNFa wells.
Test [2] in a line: inhibitors of mutant huntingtin aggregation, primary screen, imaging, exon1htt(103Q)mCFP cells, high-content imaging (AID 483).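 For nuclei count: percent of the per-plate median nuclei count of sample wells.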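 Note: compound exposure lasted 3 days before fixation.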 Conditions: exon1htt(103Q)mCFP cell line, aggregate imaging, at 2 µM; inhibition of aggregation: stronger effect = higher value; nuclei count: measured here: cell count, toxicity.
The nature of test [3]: inhibitors of E-selectin induction by TNFa, primary screen, imaging, HUVEC, immunofluorescence, MLSMR starter and 10KST1 sets (AID 487;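 active = visually confirmed hit in the image check and inhibition above 20%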;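 for inhibition: signal is fraction of cell area covered by stained E-selectin grains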;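 for nuclei count: 100% = median nuclei count of all wells on the same plate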). Conditions: HUVEC TNFalpha-induced E-selectin immunofluorescence imaging, at 2 µM; inhibition: stronger effect = higher value; nuclei count: measured here: cell number, toxicity.
For test [4], the target named is Voltage-gated potassium channel subunit beta-2 (Rattus norvegicus) (UniProt P62483). Nature of the test: KvBeta enzyme negative modulators, primary screen, biochemical, NADPH fluorescence (AID 622;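 active = fluorescence slope higher than the sample average by over 3 SD, cut at about -0.22 in these data, passing the limit was not always enough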;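 note: slope of raw intensity against log time taken from 70 to 1610 s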). Conditions: recombinant KvBeta, 4-cyanobenzaldehyde reduction, at 10 µM, stronger effect = higher value.
Test [5] has the same target. Description: KvBeta positive modulators, primary screen, biochemical, NADPH fluorescence (AID 623;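 active = NADPH fluorescence slope more negative than the mean of all samples by about 3 SD, 99.7% confidence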;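 note: fluorescence intensity change per second fitted from 20 to 320 s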). Conditions: Recombinant KvBeta, NADPH fluorescence decrease slope, 10 min; at 10 µM; stronger effect = lower value.
For test [6], the target named is Alpha-2C adrenergic receptor (Homo sapiens) (UniProt P18825). Description: modulators of alpha2C/GIRK thallium flux, primary screen, cell-based, HEK293 alpha2C/GIRK1/2 (AID 624;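 active = fluorescence slope after compound addition differing from the mean of all screened samples at 99.7% confidence, in either direction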;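 note: slope of fluorescence ratio to pre-addition baseline per second over 15 to 24 s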). Conditions: thallium flux BTC fluorescence, at 10 µM, actives lie on both sides.
Test [7] in a line: inhibitors of Sendai virus-induced IRF3 signaling, primary screen, TLR/RLR signaling modifier project, cell-based, Sendai virus stimulus, luciferase, 10K MLSCN set (AID 602276;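 active = inhibition at or above 50% at 10 µM; inactive = inhibition below 50%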;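 note: firefly luciferase from ISG56 promoter only with Renilla not read in this screen; 0% = Sendai virus plus DMSO and 100% = medium plus DMSO without virus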). Conditions: HEK293 RL24 IRF3 luciferase reporter, at 10 µM, stronger effect = higher value.
A short description of test [8]: inhibitors of poly I:C-induced TLR3 signaling, primary screen, cell-based, poly I:C stimulus, luciferase, 10K MLSCN set (AID 602277;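 active = inhibition of the reporter signal at or above 50%; inactive = inhibition below 50%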). Conditions: HEK293-TLR3 RL24 IRF3 luciferase reporter, at 10 µM, stronger effect = higher value. For orientation: Reporter assays use an easily measured gene product as a stand-in for the process of interest.

What is called inhibition is the change of the read-out against control, counted positive when it falls.

The structures appear in SMILES notation. The source made the active and inactive calls.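 Rule for the calls, unless noted: active = visual image review flags a hit and inhibition of aggregation exceeds 20%; inconclusive = visual hit but inhibition at or below 20%; inactive = no hit on visual image review.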

Voltage-gated potassium channel subunit beta-2 (Rattus norvegicus), sequence (P62483 whole entry, looked up): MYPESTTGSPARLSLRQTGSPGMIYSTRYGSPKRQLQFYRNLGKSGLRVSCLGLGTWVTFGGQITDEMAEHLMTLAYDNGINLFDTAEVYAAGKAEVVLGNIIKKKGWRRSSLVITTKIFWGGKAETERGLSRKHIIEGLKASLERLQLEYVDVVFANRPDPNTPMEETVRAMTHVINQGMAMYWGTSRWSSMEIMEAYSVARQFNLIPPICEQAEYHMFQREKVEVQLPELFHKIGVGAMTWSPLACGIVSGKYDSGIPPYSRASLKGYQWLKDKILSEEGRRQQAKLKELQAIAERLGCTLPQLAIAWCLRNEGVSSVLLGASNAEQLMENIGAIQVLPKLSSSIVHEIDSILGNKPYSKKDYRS
Alpha-2C adrenergic receptor (Homo sapiens), sequence (P18825 whole entry, looked up): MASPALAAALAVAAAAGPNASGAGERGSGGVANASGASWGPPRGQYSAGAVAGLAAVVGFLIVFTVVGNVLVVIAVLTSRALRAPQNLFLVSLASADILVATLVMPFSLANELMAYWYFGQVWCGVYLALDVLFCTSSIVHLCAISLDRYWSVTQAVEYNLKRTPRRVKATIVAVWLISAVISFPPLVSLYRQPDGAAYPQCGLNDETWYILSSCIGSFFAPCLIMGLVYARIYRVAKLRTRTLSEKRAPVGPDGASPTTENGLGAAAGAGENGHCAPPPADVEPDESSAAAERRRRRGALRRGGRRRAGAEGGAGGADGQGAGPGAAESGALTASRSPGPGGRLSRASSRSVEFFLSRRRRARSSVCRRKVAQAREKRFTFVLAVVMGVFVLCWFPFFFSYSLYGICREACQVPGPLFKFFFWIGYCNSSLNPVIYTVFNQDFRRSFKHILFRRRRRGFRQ

With `Cc1cc2ncn(S(=O)(=O)c3ccc(S(=O)(=O)N4CCOCC4)cc3)c2cc1C`, the cell count in test [1] came to 311. Besides, the inhibition in test [1] was -3.3% (inactive); in test [3], -98.8% (inactive); in test [7] it was -0.351% (inactive); in test [8] it was 3.91% (inactive). Moreover, in test [2], the inhibition of aggregation is 0.7% (inactive). The results for the nuclei count in test [2] and in test [3] were 93.4% and 113%, respectively. Besides, in test [4], the fluorescence slope is -0.518 (inactive). For the same molecule, the NADPH fluorescence slope in test [5] is 1.7e-05 (inactive). Moreover, in test [6], the slope was 0.00432 (inactive).
For `CCSc1nc2ccccc2n1CCC(=O)O`, the cell count in test [1] worked out at 615. The inhibition in test [1] was -62.2% (inactive); in test [3], -96.2% (inactive); in test [7], 10.2% (inactive); in test [8], 18.3% (inactive). Moreover, the inhibition of aggregation in test [2] was 1.9% (inactive). Further, the nuclei count turned out to be 85.7% in test [2] and 111% in test [3]. For the same molecule, the fluorescence slope in test [4] was -0.49 (inactive). Besides, the NADPH fluorescence slope in test [5] was -0.000157 (inactive). Further, the slope in test [6] is 0.00453 (inactive).
For `Cc1ccc(S(=O)(=O)N2CCCC(c3nnc4n3-c3ccccc3SC4)C2)cc1` (centres undefined), the cell count in test [1] is 431. In addition, the inhibition in test [1] was 3.4% (inactive); in test [3], -34% (inactive); in test [7] it was 16.2% (inactive); in test [8], 19.1% (inactive). The inhibition of aggregation in test [2] was 4.2% (inactive). Moreover, the nuclei count was determined as 95.7% in test [2] and 103% in test [3]. In test [4], the fluorescence slope was -0.67 (inactive). Also, the NADPH fluorescence slope in test [5] is -3.6e-05 (inactive). In addition, the slope in test [6] is 0.00342 (inactive).
On to `C(#Cc1ccccc1)Cn1nnc2ccccc21`, for which the cell count in test [1] amounted to 288. Further, the inhibition in test [1] is 18% (inactive); in test [3], -5% (inactive); in test [7], -41.6% (inactive); in test [8], -170% (inactive). Besides, the inhibition of aggregation in test [2] was 11.6% (inactive). For the same molecule, the nuclei count turned out to be 73.2% in test [2] and 103% in test [3]. Also, the fluorescence slope in test [4] was -0.336 (inactive). For the same molecule, in test [5], the NADPH fluorescence slope is -2.1e-05 (inactive). Moreover, the slope in test [6] was 0.00582 (inactive).
Consider `Cc1cccc(C(=O)N(C)c2nnc(-c3ccncc3)s2)c1`, for which the cell count in test [1] amounted to 346. In addition, the inhibition in test [1] was -10.7% (inactive); in test [3] it was 34.2% (inactive); in test [7], -6.14% (inactive); in test [8], -18% (inactive). The inhibition of aggregation in test [2] is 6.1% (inactive). The results for the nuclei count in test [2] and in test [3] were 74.3% and 102%, respectively. Further, the fluorescence slope in test [4] is -0.546 (inactive). In addition, the NADPH fluorescence slope in test [5] was 9.6e-06 (inactive). Further, the slope in test [6] is 0.0064 (inactive).
For `COc1ccccc1C(=O)NC(C)C(c1cccs1)N1CCN(C)CC1` (centres undefined), in test [1], the cell count is 547. Further, the inhibition was -1.6% (inactive) in test [1], -38.9% (inactive) in test [3], -13.5% (inactive) in test [7] and -8.87% (inactive) in test [8]. In test [2], the inhibition of aggregation is 0.7% (inactive). Besides, the nuclei count in test [2] came out at 106%; in test [3], 114%. The fluorescence slope in test [4] was -0.394 (inactive). The NADPH fluorescence slope in test [5] is 1.2e-06 (inactive). Also, in test [6], the slope was 0.00389 (inactive).
With `CCn1cc(C(=O)NCC2CCCO2)c(=O)c2cc(S(=O)(=O)N(C)C)ccc21` (centres undefined), the cell count in test [1] came to 767. The inhibition was -2.4% (inactive) in test [1], -50.6% (inactive) in test [3], -12.7% (inactive) in test [7] and 1.32% (inactive) in test [8]. Also, the inhibition of aggregation in test [2] was -9.8% (inactive). The results for the nuclei count in test [2] and in test [3] were 105% and 117%, respectively. The fluorescence slope in test [4] was -0.465 (inactive). Moreover, in test [5], the NADPH fluorescence slope was -8.2e-05 (inactive). For the same molecule, the slope in test [6] is 0.00671 (inactive).
In the case of `COc1ccccc1-n1c(SCC(=O)Nc2ccc3c(c2)OCO3)nc2c(c1=O)SCC2`, in test [1], the cell count stood at 324. Moreover, the inhibition in test [1] is -4.6% (inactive); in test [3], -54.1% (inactive); in test [7], -5.47% (inactive); in test [8], 7.78% (inactive). Moreover, in test [2], the inhibition of aggregation was -2.1% (inactive). Moreover, the nuclei count in test [2] was 94.7%; in test [3], 137%. Also, the fluorescence slope in test [4] was -0.545 (inactive). In test [5], the NADPH fluorescence slope is 4.8e-05 (inactive). The slope in test [6] was 0.00487 (inactive).
With `CCOC(=O)c1cc(-c2ccco2)nc2c1c(C)nn2CCC#N`, the cell count in test [1] is 590. The inhibition in test [1] was -10.8% (inactive); in test [3], -15.3% (inactive); in test [7] it was -22.4% (inactive); in test [8] it was -3.59% (inactive). Besides, the inhibition of aggregation in test [2] was -3.4% (inactive). The nuclei count in test [2] came out at 103%; in test [3] it was 146%. The fluorescence slope in test [4] was -0.214 (active). The NADPH fluorescence slope in test [5] is 2.1e-05 (inactive). Besides, the slope in test [6] is 0.00625 (inactive).
In the case of `O=C(Cc1cccs1)Nc1ccccc1NC(=O)Cc1cccs1`, the cell count in test [1] was 323. For the same molecule, the inhibition is -1.4% (inactive) in test [1], 7.1% (inactive) in test [3], 9.79% (inactive) in test [7] and 34.9% (inactive) in test [8]. Besides, the inhibition of aggregation in test [2] was 16.2% (inactive). For the same molecule, the nuclei count in test [2] came out at 82.6%; in test [3], 88.2%. For the same molecule, the fluorescence slope in test [4] was -0.366 (inactive). Moreover, the NADPH fluorescence slope in test [5] was -7.6e-05 (inactive). For the same molecule, in test [6], the slope is 0.00795 (inactive).
Turning to `CCOC(OCC)P(=O)(C(C)C)C(C)C`, the cell count in test [1] came to 491. The inhibition in test [1] is 6% (inactive); in test [3], -53.6% (inactive); in test [7] it was 17.5% (inactive); in test [8], 17.3% (inactive). The inhibition of aggregation in test [2] was -0.1% (inactive). Besides, the nuclei count amounted to 93.4% in test [2] and 134% in test [3]. For the same molecule, the fluorescence slope in test [4] is -0.443 (inactive). In test [5], the NADPH fluorescence slope is 4e-05 (inactive). In test [6], the slope is 0.00549 (inactive).
For `COc1ccc(NC(=O)CSc2nc3c(c(=O)n2-c2ccc(F)cc2)SCC3)c(OC)c1`, in test [1], the cell count was 339. The inhibition is 0.6% (inactive) in test [1], -407% (inactive) in test [3], 19.4% (inactive) in test [7] and 26.7% (inactive) in test [8]. Besides, the inhibition of aggregation in test [2] is -14.2% (inactive). Moreover, the results for the nuclei count in test [2] and in test [3] were 109% and 114%, respectively. Also, the fluorescence slope in test [4] is -0.474 (inactive). Further, in test [5], the NADPH fluorescence slope is -1.7e-05 (inactive). In test [6], the slope was 0.00491 (inactive).
As to `COc1ccccc1-c1nnc(SCC(=O)N2CC(C)CC(C)C2)o1` (centres undefined), the cell count in test [1] worked out at 351. In addition, the inhibition was 11.1% (inactive) in test [1], 28% (inactive) in test [3], 21.4% (inactive) in test [7] and 29.2% (inactive) in test [8]. Moreover, the inhibition of aggregation in test [2] is -3.7% (inactive). In addition, the nuclei count in test [2] was found to be 112%; in test [3], 94.8%. The fluorescence slope in test [4] is -0.411 (inactive). The NADPH fluorescence slope in test [5] was -5.2e-05 (inactive). The slope in test [6] is 0.00365 (inactive).
For the molecule `COc1cc2c(cc1OC)CN(C(=O)CSc1nnc3scc(-c4ccccc4)n13)CC2`, in test [1], the cell count was determined as 548. Also, the inhibition was -0.3% (inactive) in test [1], -28.8% (inactive) in test [3], 1.32% (inactive) in test [7] and 16.8% (inactive) in test [8]. Besides, the inhibition of aggregation in test [2] was 12.8% (inactive). In addition, the values for the nuclei count in test [2] and in test [3] were 98.2% and 109%, respectively. In addition, the fluorescence slope in test [4] was -0.515 (inactive). Besides, the NADPH fluorescence slope in test [5] was -2.7e-05 (inactive). For the same molecule, the slope in test [6] was 0.00728 (inactive).
